# Measured values taken from PubChem BioAssay (NCATS).
# Values joined by “and” are separate entries in the source; they are usually repeats but may differ in a detail not shown here. Equal entries are not always repeated. Results filed as inconclusive are left out. Active and inactive are the calls of the source. Unless noted, the call rests on the fitted dose curve; in most records, active means well fitted curve in the direction sought with a large enough effect; inconclusive means small, poorly fitted or top-dose-only effect, or another doubt; inactive means no such curve, though single readings can be large; an effect the other way counts as inactive or inconclusive.
# Columns and labels:
# [1] = biological target: Tyrosine-protein kinase Yes (Homo sapiens) (UniProt P07947); assay: qHTS for small molecule inhibitors of Yes1 kinase: Primary Screen (AID 686947); further: nearly all actives have a fitted effect of over 60% in size; further: potency means the concentration at half of the fitted maximal effect
# Chain of Tyrosine-protein kinase Yes (Homo sapiens) (P07947 whole entry, looked up): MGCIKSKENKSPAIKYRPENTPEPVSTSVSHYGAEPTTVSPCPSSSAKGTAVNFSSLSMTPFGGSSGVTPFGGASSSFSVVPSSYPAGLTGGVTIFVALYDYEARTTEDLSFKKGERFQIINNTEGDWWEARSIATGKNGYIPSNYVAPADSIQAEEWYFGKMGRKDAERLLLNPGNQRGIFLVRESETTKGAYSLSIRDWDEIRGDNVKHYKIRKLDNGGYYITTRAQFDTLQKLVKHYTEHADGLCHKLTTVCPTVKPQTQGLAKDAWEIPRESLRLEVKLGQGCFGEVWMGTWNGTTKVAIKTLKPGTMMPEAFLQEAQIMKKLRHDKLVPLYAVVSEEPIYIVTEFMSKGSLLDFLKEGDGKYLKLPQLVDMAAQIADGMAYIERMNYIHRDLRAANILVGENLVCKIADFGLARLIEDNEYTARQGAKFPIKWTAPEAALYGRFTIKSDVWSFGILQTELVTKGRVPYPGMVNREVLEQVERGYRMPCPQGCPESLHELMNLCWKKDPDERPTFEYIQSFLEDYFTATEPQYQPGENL
# Method in brief: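 ADP-Glo luminescence reports ADP formed by 4 nM Yes1 phosphorylating poly(E4Y) (0.3 mg/mL) with 0.1 mM ATP for 60 min at room temperature, following 20 min compound preincubation; normalised between DMSO wells with and without enzyme.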
# [2] = qHTS for small molecule inhibitors of Yes1 kinase: Counter Assay (AID 686950);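 further: no kinase present so only ADP-Glo detection of a fixed ADP amount is tested; luminescence from ADP-Glo reporting ADP in a fixed ATP and ADP mixture; 0% = DMSO wells with ATP plus ADP and -100% = ATP-only wells without ADP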
# Method in brief: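 ADP-Glo luminescence read after a 60 min room-temperature incubation of compound with an ATP/ADP mix (0.08 mM/0.02 mM) and no kinase, following a 20 min compound preincubation. Signal scaled between ATP+ADP (max) and 0.1 mM ATP-only (min) wells; Tris pH 7.5, Mg2+, DTT.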
# [3] = qHTS Assay for Identifying Gametocytocidal Compounds (AID 743244); further: potency means the concentration at half of the fitted maximal effect;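 on max response: on the % scale 0 is the no-effect control and ±100 the full control effect; actives lower the fluorescent signal which means gametocytes are killed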; conditions: P. falciparum 3D7 stage III-V gametocytes, alamarBlue, 72 h; max response: stronger effect = lower value
# Method in brief: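 Fluorescence at Ex 525/Em 598 nm, recorded 24 h after alamarBlue addition, reports residual metabolic activity of 3D7 gametocytes (stages III–V) following 72 h compound exposure at 37 °C, 5% CO2.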
# [4] = qHTS profiling for inhibitors of Plasmodium falciparum (3D7) proliferation (AID 743322; call rule not given here;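 further: infected erythrocytes exposed to compound for 72 h before lysis; 100% = DMSO vehicle wells and 0% = 0.29 µM artemisinin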); conditions: P. falciparum 3D7 proliferation; at 28.7 µM (top of the series) unless noted
# Method in brief: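 Parasite DNA was quantified by SYBR Green I fluorescence (ex 485, em 535 nm) after overnight lysis in saponin/Triton buffer at room temperature. Cultures at 0.3% parasitemia and 2.5% hematocrit were first exposed to compound for 72 h at 37 C; signals were normalised to artemisinin (0.29 uM) and vehicle wells.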
# [5] = qHTS profiling for inhibitors of Plasmodium falciparum (DD2) proliferation (AID 743323; call rule not given here); conditions: lower = more inhibition; at 28.7 µM (top of the series) unless noted
# Method in brief: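 1536-well qHTS; infected RBCs 0.3% parasitemia/2.5% Hct final; cpd 72 h 37 C 5% CO2; lysis buffer + SYBR Green I, o/n RT dark; FI 485/535; norm. to 0.29 uM artemisinin and DMSO, plate-stack corrected.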
# [6] = qHTS assay for environmental chemicals that activate the Aryl hydrocarbon Receptor (AhR) signaling pathway (AID 651777); conditions: 1A2-DRE human hepatoma cells, luciferase, 24 h; stronger effect = higher value; further: % of control where 0% means no effect; nearly all actives have a fitted effect of over 15% in size
# Method in brief: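 AhR activation is scored as a rise in luciferase from a stable DRE–CYP1A2 promoter construct in human hepatoma cells. Treatment lasts 24 hr at 37 C; detection uses One-Glo after 30 min at room temperature.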
# [7] = biological target: Peroxisome proliferator-activated receptor alpha (Homo sapiens) (UniProt Q07869); assay: qHTS assay for small molecule agonists of the peroxisome proliferator-activated receptor alpha (PPARalpha) signaling pathway (AID 651778); conditions: PathHunter PPARalpha complementation, chemiluminescence, 6 h; stronger effect = higher value; further: % of control where 0% means no effect
# Chain of Peroxisome proliferator-activated receptor alpha (Homo sapiens) (Q07869 whole entry, looked up): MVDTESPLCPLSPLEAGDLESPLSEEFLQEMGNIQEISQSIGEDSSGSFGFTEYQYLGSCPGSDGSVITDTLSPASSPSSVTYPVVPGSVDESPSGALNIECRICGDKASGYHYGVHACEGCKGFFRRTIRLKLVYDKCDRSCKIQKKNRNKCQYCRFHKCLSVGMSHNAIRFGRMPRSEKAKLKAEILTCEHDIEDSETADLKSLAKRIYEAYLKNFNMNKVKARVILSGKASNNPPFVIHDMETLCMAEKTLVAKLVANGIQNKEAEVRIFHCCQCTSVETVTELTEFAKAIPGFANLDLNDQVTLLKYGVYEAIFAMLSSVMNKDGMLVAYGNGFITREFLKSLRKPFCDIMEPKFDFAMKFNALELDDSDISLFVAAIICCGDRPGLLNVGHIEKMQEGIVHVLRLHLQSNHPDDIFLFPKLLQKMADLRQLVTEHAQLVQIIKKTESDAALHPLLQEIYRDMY
# Method in brief: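 Chemiluminescence from complemented enzyme reported PPARalpha activation in cells after 6 hr of compound treatment at 37 C. The detection reagent was incubated for 60 min at room temperature, and compounds were scored as agonists.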
# [8] = biological target: Nuclear receptor ROR-gamma (Homo sapiens) (UniProt P51449); assay: qHTS assay for small molecule antagonists of the retinoid-related orphan receptor gamma (ROR-gamma) signaling pathway (AID 651802);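 further: CHO cells with doxycycline-induced ROR-gamma expression; luciferase reporter luminescence driven by ROR response element; on the % scale 0 is the no-effect control and ±100 the full control effect; nearly all actives have a fitted effect of over 60% in size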
# Chain of Nuclear receptor ROR-gamma (Homo sapiens) (P51449 whole entry, looked up): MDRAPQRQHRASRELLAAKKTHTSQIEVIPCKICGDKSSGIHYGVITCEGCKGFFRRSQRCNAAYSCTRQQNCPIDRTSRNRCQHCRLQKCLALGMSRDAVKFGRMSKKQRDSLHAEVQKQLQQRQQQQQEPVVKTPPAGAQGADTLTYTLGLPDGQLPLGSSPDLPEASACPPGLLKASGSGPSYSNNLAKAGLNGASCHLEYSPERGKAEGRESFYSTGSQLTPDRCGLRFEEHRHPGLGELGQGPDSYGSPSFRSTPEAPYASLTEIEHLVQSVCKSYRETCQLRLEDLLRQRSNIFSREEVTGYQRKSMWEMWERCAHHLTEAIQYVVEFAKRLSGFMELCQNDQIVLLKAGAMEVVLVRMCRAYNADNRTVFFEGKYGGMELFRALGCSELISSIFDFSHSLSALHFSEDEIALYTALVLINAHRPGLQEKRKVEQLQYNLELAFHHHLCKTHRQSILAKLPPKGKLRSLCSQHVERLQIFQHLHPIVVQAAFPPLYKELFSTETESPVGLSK
# Method in brief: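 Luminescence (One-Glo, 30 min RT) measured 16 h after compound addition and doxycycline induction at 37C. Reporter: RORE-luciferase under TET-inducible ROR-gamma in CHO cells.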
# [9] = qHTS assay for small molecule agonists of the antioxidant response element (ARE) signaling pathway measured by Nrf2-dependant transcriptional activity (AID 720636; active means well fitted curve in the direction sought with a large enough effect in the repeat runs; an effect the other way counts as inactive or inconclusive;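 further: HepG2 cells with an ARE-driven luciferase reporter; % of control where 0% means no effect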)
# Method in brief: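 First, ARE-luc HepG2 cells attached for 6 hr at 37 C in 1% dialyzed FBS medium. Next, compound or DMSO was added and incubated 16 hr. Finally, ONE-Glo reagent was added and luminescence measured after 30 min.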
# [10] = qHTS assay for small molecule antagonists of the retinoid-related orphan receptor gamma (ROR-gamma) signaling pathway - cell viability counter screen (AID 720652; active means well fitted curve in the direction sought with a large enough effect in the repeat runs; an effect the other way counts as inactive or inconclusive;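 further: CHO reporter cells with doxycycline-induced ROR-gamma expression; compound exposure lasted 16 hr before ATP read; on the % scale 0 is the no-effect control and ±100 the full control effect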)
# Method in brief: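 Cytotoxicity counter screen: intracellular ATP (CellTiter-Glo luminescence) measured in the doxycycline-induced CHO RORE-luciferase reporter line after 16 hr compound exposure at 37 C, 5% CO2.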
# [11] = qHTS assay for small molecule agonists of the antioxidant response element (ARE) signaling pathway measured by Nrf2-dependant transcriptional activity - cell viability counter screen (AID 720653; active means well fitted curve in the direction sought with a large enough effect in the repeat runs; an effect the other way counts as inactive or inconclusive; further: on the % scale 0 is the no-effect control and ±100 the full control effect); conditions: ARE-bla HepG2 viability, CellTiter-Glo ATP luminescence, 16 h; stronger effect = lower value
# Method in brief: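 Cytotoxicity counter screen: intracellular ATP quantified by CellTiter-Glo luminescence in the same ARE-bla HepG2 plates, after 16 h compound exposure and a 2 h beta-lactamase substrate step.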
# [12] = qHTS assay for cell viability of HEK293 cells (AID 743288); conditions: ATP luminescence (CellTiter-Glo), 18 h, stronger effect = lower value; further: on the % scale 0 is the no-effect control and ±100 the full control effect; nearly all actives have a fitted effect of over 50% in size
# Method in brief: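 After 18 h compound exposure at 37 C, parental HEK293 cells (2,000/well) are lysed with CellTiter-Glo and luminescence is read following 30 min at room temperature.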
# [13] = qHTS assay for cell viability of the p53RE-bla HCT-116 cell line (AID 743292); further: on the % scale 0 is the no-effect control and ±100 the full control effect; nearly all actives have a fitted effect of over 55% in size
# Method in brief: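 Quantitative high-throughput format: compounds in DMSO were pinned onto p53RE-bla HCT-116 cells (4,000/well) and incubated 16 h at 37 C. Total intracellular ATP, read by CellTiter-Glo luminescence, reflects viable cell number.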
smiles,measurement,setting,value
CC(C)n1c(C=C[C@H](O)C[C@H](O)CC(=O)O)c(-c2ccc(F)cc2)c2ccccc21,Potency,[1],inactive
same,outcome,[2],inactive
same,max response,[3],-4.13% (inactive)
O=C(O)c1ccc(O)c2ncc(N3CCOCC3)cc12,Potency,[1],inactive
same,outcome,[2],inactive
same,remaining parasite growth % (stronger effect = lower value),[4],22.3%
Cc1csc(-c2nnc(Nc3ccc(Oc4ncccc4-c4ccnc(N)n4)cc3)c3ccccc23)c1,Potency,[1],inactive
same,outcome,[2],inactive
same,max response,[3],10.6% (inactive)
same,remaining parasite growth % (stronger effect = lower value),[4],93.3%
same,"activity, percent of control",[5],85.6%
C[C@@H]1C[C@H]2[C@@H]3CCC4=CC(=O)C=C[C@]4(C)[C@@]3(F)[C@@H](O)C[C@]2(C)[C@@]1(O)C(=O)CO,activation,[6],-0.0369% (inactive) and 0.315% (inactive)
same,max response,[7],-0.146% (inactive) and 1.68% (inactive)
same,outcome,[8],inactive
same,outcome,[9],inactive
same,outcome,[10],inactive
same,max response,[11],-1.58% (inactive) and -7.2% (inactive)
same,max response,[12],-1.33% (inactive) and -8.25% (inactive)
same,outcome,[13],inactive
CCc1cc(-c2n[nH]c(C)c2-c2ccc3c(c2)OCCO3)c(O)cc1O,Potency,[1],4.34 µM (active)
same,outcome,[2],inactive
same,max response,[3],-4.02% (inactive)
same,remaining parasite growth % (stronger effect = lower value),[4],99.3%
same,"activity, percent of control",[5],90.4%
Cn1cc(-c2ccc3nnc(Sc4ccc5ncccc5c4)n3n2)cn1,Potency,[1],inactive
same,outcome,[2],inactive
same,max response,[3],-16.9% (inactive)
same,remaining parasite growth % (stronger effect = lower value),[4],74.3%
same,"activity, percent of control",[5],95.2%
Cc1ccc(C(=O)N(CCCN)[C@@H](c2nc3cc(Cl)ccc3c(=O)n2Cc2ccccc2)C(C)C)cc1,Potency,[1],inactive
same,outcome,[2],inactive
same,Potency,[3],18.7 µM (active)
same,remaining parasite growth % (stronger effect = lower value),[4],-0.752%
same,"activity, percent of control",[5],0.933%
Cc1c(C(=O)Nc2ccc(N3C[C@@H](C)O[C@@H](C)C3)nc2)cccc1-c1ccc(OC(F)(F)F)cc1,Potency,[1],inactive
same,outcome,[2],inactive
same,max response,[3],0.51% (inactive)
same,remaining parasite growth % (stronger effect = lower value),[4],72.2%
same,"activity, percent of control",[5],72.3%
CC(C)(C)c1[nH]cnc1C=c1[nH]c(=O)c(=Cc2ccccc2)[nH]c1=O,Potency,[1],inactive
same,outcome,[2],inactive
same,max response,[3],-26.5% (inactive)
COc1c(C)cnc(Cn2cnc3c(Cl)nc(N)nc32)c1C,Potency,[1],inactive
same,outcome,[2],inactive
same,Potency,[3],23.5 µM (active)
same,remaining parasite growth % (stronger effect = lower value),[4],40.5%
same,"activity, percent of control",[5],31.4%
CC1=C[C@@H]2[C@@H]([C@@H](O)C[C@@]3(C)[C@H]2C[C@@H](C)[C@]3(O)C(=O)CO)[C@@]2(C)Cc3cnn(-c4ccccc4)c3C=C12,Potency,[1],inactive
same,outcome,[2],inactive
same,max response,[3],-28.3% (inactive)
same,remaining parasite growth % (stronger effect = lower value),[4],0.407%
same,"activity, percent of control",[5],-0.0711%
CCC(=O)N1CCN(c2ccc(-n3c(=O)ccc4cnc5ccc(-c6cnc7ccccc7c6)cc5c43)cc2C(F)(F)F)CC1,Potency,[1],inactive
same,outcome,[2],inactive
same,Potency,[3],5.26 µM (active)
same,remaining parasite growth % (stronger effect = lower value),[4],4.73%
same,"activity, percent of control",[5],15.4%
